# According to the supplement of paper PMC6555819:
# Assays:
# Assay in all cases: PBM binding z-score (relative to random genomic background probes); higher = stronger binding; sequences stand for … in GC…GCGATTGACAGCGTAGAATGAAGG
# [1] = test system: RARb homodimer (NR concentration 270 nM)
# In short: (§1)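 Probes were double-stranded and carried 34-nt variable regions with direct-repeat seeds, single-nucleotide variants, half-site ablations and random human genomic background sequences, printed on custom Agilent 4×180K protein-binding microarrays. Arrays were incubated 1 h with ligand-free nuclear receptor dimers in PBS pH 7.4, 2% milk, 0.02% Triton X-100, 1 mM DTT, 0.2 mg/mL BSA and 0.4 mg/ml salmon testes DNA. Antibodies against each partner (one per run) detected binding, and scanned fluorescence was regression-normalized. Binding z-scores use the random background probes as reference.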
# [2] = test system: RARg:RXRa (NR concentration 270 nM, RXRa partner concentration 90 nM)
# In short: as §1
# [3] = test system: RARg homodimer (NR concentration 270 nM)
# In short: as §1
# [4] = test system: RXRa DBDmut IVT, anti-RXR (DBD mutation: RXRa K156A/R161A, NR concentration 90 nM)
# In short: as §1
# [5] = test system: RXRa homodimer (NR concentration 180 nM)
# In short: as §1
# [6] = test system: THRa:RXRa (NR concentration 90 nM, RXRa partner concentration 90 nM)
# In short: as §1
# [7] = test system: THRa homodimer (NR concentration 90 nM)
# In short: as §1
# [8] = test system: VDR homodimer (NR concentration 270 nM)
# In short: as §1
Sequence,PBM binding z-score [1],PBM binding z-score [2],PBM binding z-score [3],PBM binding z-score [4],PBM binding z-score [5],PBM binding z-score [6],PBM binding z-score [7],PBM binding z-score [8]
ATATGTAGGTTAGCTGGGGTCAATCAGACTAGGC,3.82,4.3,3.37,1.26,5.42,5.12,2.82,3.44
CCTAGAAGGCCAGGGTCACTCAAGCATTTCGCTT,3.02,3.47,3.15,0.637,3.9,2.96,1.16,2.13
ATCGAAAGGTCGTGAGGAGAGTATACAGAAAGGC,2.56,4.52,4.04,1.59,5.22,2.7,0.251,0.69
CCTACTGGGCCACGAAAGGTCATTGCTTCAGTGA,4.75,4.81,4.35,0.871,4.81,3.73,0.827,2.61
GATACAGGGTCAAGGGCAGAGTACGCGTATTGAT,3.91,5.63,5.26,2.38,6.19,3.7,1.49,3.28
CAAACAAGGTCAAGGTCAAAGTCGGTTTGTGCCA,5.74,–,7.76,4.13,–,4.6,4.5,5.71
TCGGGTAGGTTACCAATGGGGCATTCAGCTTTCT,1.04,1.63,0.754,0.101,0.683,0.482,0.377,0.0681
GCTATTAGTTGAAAGGGCTACCGAATGATTCTCG,0.228,-0.023,0.197,0.703,0.0628,-0.589,-0.623,-0.485
CCTAGTTTGTCAAGGTCACACACGCTATAGGTAC,4.5,4.51,4.58,2.88,4.73,4.32,4.77,4.93
CCAGACAGGTGAGTAGGTAACTCAGCCTCGATTA,0.326,0.196,0.224,0.331,0.246,0.0417,0.159,-0.162
TCAGACAGGTGAAGGTAACTCATGTACGCAGTCG,0.741,0.76,0.656,1.32,1.02,0.677,0.193,0.0395
CTAACTAGGTCAAGGACAGTGAATCTCCGCACGC,3.16,3.64,4.21,1.34,2.64,3.08,2.01,0.398
TCAGACAGGTGAAGGTAACTCTGGTACGCAGTCG,0.721,0.492,0.535,1.03,0.951,1.01,0.16,0.154
CGTCATAGTTCAAGGTAACGTAACAGAAAGCAGC,2.2,2.96,3.42,2.26,1.99,2.32,1.16,0.917
CCTTACTGGTCACTGACAGGTTATAGCATTTGGA,1.55,1.76,1.32,0.856,0.874,0.492,0.796,0.63
ATATGTAGGTTATCGGTTCATTCAGTTTGCGCAT,1.17,1.39,0.882,2.4,1.66,1.27,1.08,5.79
ATCTCTAGGCAAAAGTTCAGTGAATCCCGAGGAT,2.4,1.66,1.69,0.479,1.02,0.622,-0.181,0.923
